High-throughput results as filed in PubChem.
Most compounds without a hit are left out; they make up all but 28% or so of the library.
Mac1 fbg enh: increases human CD11b/CD18 adhesion to fibrinogen | P05107+P11215 | K562 CD11b/CD18 adhesion to fibrinogen, ATPlite luminescence | activation, % at 10 µM | 0.07% of 93,000 active | AID 1499;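 active means 10 µM primary screen giving 50% or more activity, confirmed by 40% or more on retest at that dose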
CD11b adhes inh: inhibitors of human CD11b/CD18 binding to fibrinogen. P05107+P11215. K562 CD11b/CD18 adhesion to fibrinogen, ATPlite luminescence; Mn2+ added to activate the integrin. inhibition, % at 10 µM. 0.54% of 93,000 active;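 active means primary inhibition of 50% or more at 10 µM, then 40% or more on retest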
CYP2C9 inhib: inhibitors of human CYP2C9; P11712; CYP2C9 Supersomes, luciferin-H conversion, luminescence; inhibition, % at 5 µM; 20% of 96,000 active;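 active means blocking of liver enzyme CYP2C9 beyond about 50% at 5 µM, limit read from the data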
CYP2C9 act: increases human cytochrome P450 2C9 activity; AID 1024; P11712; activation factor at 5 µM; recombinant CYP2C9, luciferin-H conversion, luminescence; hits give high values; factor 1 = untreated enzyme, 0 = blocked; 1.4% of 96,000 active;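 active means activation factor of 2 or more for CYP2C9 at a 5 µM dose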;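 further: 0 = sulfaphenazole-blocked wells and 1 = vehicle-only wells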
CYP2C19 act: cytochrome P450 2C19 (human) activation; AID 1025; P33261; activation factor at 5 µM; recombinant CYP2C19, luciferin-H EGE luminescence; hits give high values; 0 = fully inhibited enzyme, 1 = untreated enzyme; 96,000 tested, under 10 active;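 active means activation factor of at least 2 at 5 µM in the primary screen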;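 further: 0 = wells with 2.5 mM tranylcypromine and 1 = vehicle-only wells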
CYP2C19 inh: blocks human cytochrome P450 2C19. P33261. CYP2C19 Supersomes, luciferin-H EGE luminescence, 30 min. inhibition, % at 5 µM. 21% of 96,000 active. AID 778;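 active means CYP2C19 inhibition above a set limit at 5 µM in the primary screen, cut at about 50% in these data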;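 further: plate controls were negative control wells for no effect and 2.5 mM tranylcypromine positive control for full effect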
* marks the source's active call; other numbers are inactive results; . = not tested or not shown.

SMILES | Mac1 fbg enh | CD11b adhes inh | CYP2C9 inhib | CYP2C9 act | CYP2C19 act | CYP2C19 inh
O=C(COCC(=O)Nc1cccc(C(F)(F)F)c1)Nc1cccc(C(F)(F)F)c1 | -4 | 9 | 17 | 0.8 | 0.2 | 84*
CCCCCn1c(N2CCC(C(N)=O)CC2)nc2c1c(=O)[nH]c(=O)n2C | 0 | 9 | 32 | 0.7 | 1.1 | -8
Cc1ccc(C(=O)CSc2nnc(CNc3ccc(C)cc3C)n2Cc2ccco2)cc1 | 1 | 13 | 73* | 0.3 | 0.2 | 75*
COc1ccc(Br)cc1C(=O)Nc1ccc(N2CCN(S(C)(=O)=O)CC2)cc1 | -1 | -28 | -97 | 2* | 0.8 | 16
COC(=O)C(NC(=O)c1ccccc1)=C1CCCCC1 | -4 | -8 | 42 | 0.6 | 0.8 | 25
S=c1sc(SCCOc2ccccc2)nn1-c1ccccc1 | -2 | 1 | . | . | . | .
CCCC(C)C(=O)Nc1ccc(Cl)cn1 (centres undefined) | -3 | -10 | 14 | 0.9 | 0.5 | 53*
CCOc1ccc(Oc2cc(NC(=O)c3ccco3)cc([N+](=O)[O-])c2)cc1 | 0 | -14 | 53* | 0.5 | 0.7 | 33
CCOc1ccc(NC(=O)c2ccc(OC)cc2)cc1 | 0 | 8 | -7 | 1.1 | 1 | -3
Cc1ccc2c(c1)sc1nc(=O)n(-c3cccc(Cl)c3)c(=O)n12 | 4 | -14 | 4 | 1 | 0.7 | 26
N#CCCn1ncn(-c2ccccc2)c1=S | -2 | -4 | 16 | 0.8 | 1 | 2
COc1ccc(C)cc1-n1nnnc1SCC1CCCO1 (centres undefined) | -1 | -16 | 55* | 0.4 | 0 | 98*
COCCn1c(COc2cccc(OC)c2)nnc1SCC(=O)N1CCOCC1 | 1 | 3 | 3 | 1 | 1 | -2
Cn1cc(SCC(=O)N2CCN(c3ccccc3)CC2)c2ccccc21 | 1 | 11 | 4 | 1 | 0 | 99*
O=S(=O)(c1cc(Cl)ccc1Cl)N1CCCCC1 | -3 | 12 | -229 | 3.3* | 0.4 | 65*
CS(=O)(=O)N1CCN(c2ccc([N+](=O)[O-])c(NCCN3CCOCC3)c2)CC1 | 6 | -10 | 3 | 1 | 0.9 | 9
COC(=O)c1cccc(NS(C)(=O)=O)c1C | . | . | 0 | 1 | 1 | 3
CCC(/C=N/NC(=O)C1COc2ccccc2O1)CC (centres undefined) | 2 | 1 | . | . | . | .
c1ccc(Cc2nnc(-c3ccccc3)o2)cc1 | -1 | 10 | 2 | 1 | 0.5 | 52*
O=C(c1ccc(N2C(=O)CCC2=O)cc1)N1CCN(c2ccccc2)CC1 | -2 | -1 | 23 | 0.8 | 1 | 2
COC(=O)C(C)Oc1ccc2c3c(c(=O)oc2c1)CCCCC3 (centres undefined) | -3 | 6 | 82* | 0.2 | 0.3 | 75*
CCOC(=O)Cc1csc(NC(=O)CSc2nnc(-c3ccc(F)cc3)o2)n1 | -1 | -7 | 56* | 0.4 | 0.8 | 16
CC(C)CCn1c(Oc2ccccc2Cl)nc2c1c(=O)n(C)c(=O)n2C | 2 | 3 | 85* | 0.2 | 0.9 | 5
Cc1cc(NC(=O)c2cccs2)n(-c2ccccc2)n1 | -3 | -40 | 36 | 0.6 | 0.3 | 70*
O=C(c1ccc(Cl)cc1)C1CCN(C(=O)NC2CCCCC2)CC1 | -3 | -20 | 85* | 0.2 | 0.1 | 93*
SMILES | Mac1 fbg enh | CD11b adhes inh | CYP2C9 inhib | CYP2C9 act | CYP2C19 act | CYP2C19 inh
CC(C)CNC(=O)NC1C(NC(=O)NCC(C)C)N(C)C(=O)N1C (centres undefined) | -1 | 6 | -16 | 1.2 | 1.2 | -16
N#CC(C(=O)NCc1ccco1)c1nc2ccccc2nc1N1CCOCC1 (centres undefined) | 2 | 0 | 88* | 0.1 | 0.2 | 79*
Cn1c(CCN2CCN(c3ccc(F)cc3)CC2)nc2cc(NC(=O)c3ccco3)ccc21 | -4 | -10 | 23 | 0.8 | 0.8 | 18
Cc1ccc(OCc2nnc(SCC(=O)NCc3ccccc3)n2C)cc1 | -2 | -13 | 22 | 0.8 | 0.9 | 7
Cc1noc(/C=C/N(C)C)c1S(=O)(=O)N1CCCC(C(=O)NCc2ccc(Cl)cc2)C1 (centres undefined) | -2 | -16 | 77* | 0.2 | 0.5 | 50
O=C(Nc1ccc(N2CCCC2)c(Cl)c1)c1ccccc1[N+](=O)[O-] | -4 | 0 | . | . | . | .
O=c1c2ccccc2nc2n1C(CSCc1ccc(Cl)cc1)CS2 (centres undefined) | 1 | 47 | 29 | 0.7 | 0.2 | 75*
